# Data published in PMC4336329 (PLoS ONE, 2015).
# Out of some 310,000 compounds screened, about 14,000 (4.5%) showed an effect of 50% or more. Effects have a minus sign here. What follows is part of a selection rich in strong results, with near analogues and random picks from the rest.
# Target: human ether-à-go-go-related gene (hERG) potassium channel (human, UniProt Q12809)
# Assay: primary screen, population patch clamp on CHO cells stably expressing hERG; higher = less effect of the substance
# 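Further: peak tail current of the secondary pulse compared with the same well before compound.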
# Sequence of human ether-à-go-go-related gene (hERG) potassium channel (Q12809 whole entry, looked up): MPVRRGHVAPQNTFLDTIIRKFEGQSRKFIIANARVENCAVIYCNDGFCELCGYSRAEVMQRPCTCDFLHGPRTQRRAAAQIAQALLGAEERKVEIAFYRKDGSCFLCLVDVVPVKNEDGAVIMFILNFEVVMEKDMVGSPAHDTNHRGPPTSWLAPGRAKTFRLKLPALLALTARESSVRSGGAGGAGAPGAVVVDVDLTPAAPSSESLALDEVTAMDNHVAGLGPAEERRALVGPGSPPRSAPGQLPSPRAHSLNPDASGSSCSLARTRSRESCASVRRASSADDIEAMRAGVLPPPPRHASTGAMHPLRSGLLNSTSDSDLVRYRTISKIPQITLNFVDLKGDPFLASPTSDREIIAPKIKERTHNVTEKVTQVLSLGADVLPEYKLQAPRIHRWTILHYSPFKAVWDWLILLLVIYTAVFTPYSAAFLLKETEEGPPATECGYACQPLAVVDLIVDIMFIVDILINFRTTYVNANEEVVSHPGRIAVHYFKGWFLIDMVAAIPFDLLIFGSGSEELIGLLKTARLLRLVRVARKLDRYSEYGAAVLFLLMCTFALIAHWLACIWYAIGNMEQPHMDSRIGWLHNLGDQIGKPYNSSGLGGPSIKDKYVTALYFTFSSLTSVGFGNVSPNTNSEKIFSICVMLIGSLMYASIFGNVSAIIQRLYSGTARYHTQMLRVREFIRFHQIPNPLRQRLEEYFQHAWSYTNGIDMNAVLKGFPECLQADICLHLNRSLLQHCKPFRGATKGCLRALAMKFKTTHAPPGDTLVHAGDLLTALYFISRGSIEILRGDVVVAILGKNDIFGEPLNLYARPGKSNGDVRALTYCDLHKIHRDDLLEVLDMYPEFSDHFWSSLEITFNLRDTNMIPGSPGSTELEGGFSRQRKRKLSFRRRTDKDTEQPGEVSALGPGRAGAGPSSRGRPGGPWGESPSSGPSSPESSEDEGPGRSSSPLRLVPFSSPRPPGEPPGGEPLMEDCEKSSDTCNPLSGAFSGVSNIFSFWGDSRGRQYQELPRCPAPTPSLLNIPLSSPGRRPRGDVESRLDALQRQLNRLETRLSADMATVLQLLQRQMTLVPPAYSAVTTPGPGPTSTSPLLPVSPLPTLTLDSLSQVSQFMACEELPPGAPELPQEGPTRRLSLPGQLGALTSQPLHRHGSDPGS
row,SMILES,"hERG current change (%, negative = inhibition) at 10uM"
1,C/C(=N\NC(=O)CCCOc1ccc(Cl)cc1C)c1ccc(C)o1,3.58%
2,CSc1ccc(-c2sc(Nc3ccccc3)n[n+]2-c2ccccc2)cc1.[Cl-],-46.2%
3,C=C[C@]1(C)C[C@@H](OC(=O)CSCCN(CC)CC)[C@]2(C)C(C)CC[C@]3(CCC(=O)[C@H]32)[C@@H](C)[C@@H]1O (stereo partly drawn),-61.9%
4,Cc1nn(C)c(C)c1S(=O)(=O)N(CC(=O)Nc1ccc2c(c1)OCO2)c1ccc(C(C)C)cc1,7.38%
5,CCOC(=O)c1cccc(Nc2ncnc3ccc(C)cc23)c1,-59.3%
6,O=S(=O)(Nc1ccc(Br)cc1)c1cccc(NC(=S)NCCN2CCOCC2)c1,3.16%
7,CCOc1cccc(CN2CCCC(C(=O)Nc3ccc(-c4ccn[nH]4)cc3)C2)c1O (stereo not drawn),-29.5%
8,Cc1cc(C)c2nc(C)cc(Nc3ccc(C(=O)N4CCOCC4)cc3)c2c1,-43.8%
9,NC(=O)C1(S(=O)(=O)c2ccccc2)CCCCC1,13.2%
10,O=C(NCCN1CCN(C(=O)c2cc3ccccc3oc2=O)CC1)c1cc2ccccc2oc1=O,-15.9%
11,O=C(NCCCN1CCC(Cc2ccccc2)CC1)C1CCN(S(=O)(=O)N2CCC3(CC2)OCCO3)CC1,-42.7%
12,CCSc1nc(-c2ccccc2)nc2c1CCCC2,7.26%
13,COc1cc(C(=O)Nc2ccc(C(=O)c3cccs3)cc2)cc(OC)c1OC,-10.1%
14,O=C1N=C(N2CCCCC2)S/C1=C\c1ccc(Cl)cc1,9.15%
15,CCN(CC(=O)NCc1cccs1)S(=O)(=O)c1ccc(C(C)C)cc1,-53.3%
16,COc1ccc(NC(=O)c2ccco2)cc1NC(=O)c1ccccc1F,25.6%
17,CCOc1ccc(NC(=O)C(=O)NCCN2CCN(C(=O)c3ccc(C)cc3)CC2)cc1,-75.2%
18,C(=N\c1nc2ccccc2n1CCN1CCOCC1)/c1cccs1,-20.7%
19,O=C(CCc1nnc2ccc(N3CCCC3)nn12)Nc1cc(F)ccc1F,-50.4%
20,O=C(COC(=O)CCc1nc2ccccc2n1-c1ccccc1)Nc1ccc(N2CCCCC2)cc1,2.85%

row,SMILES,"hERG current change (%, negative = inhibition) at 10uM"
1,CN(C)CCCN1C(=O)c2cccc3cccc(c23)C1=O,-16%
2,COc1ccccc1Cn1c(-c2ccco2)nc2nc3ccccc3nc21,-4.67%
3,CCN(CC(=O)NCc1cccs1)S(=O)(=O)c1ccc(F)cc1,-85%
4,CCCN1Cc2cccc(C(=O)Nc3ccc(CC)cc3)c2C1=O,8.1%
5,Cc1nc2ccc(NC(=O)c3nn(CC(C)C)c(=O)c4ccccc34)cc2s1,-26%
6,O=C(Nc1cc2c3c(c1)CC(=O)N3CCC2)C1CCCCC1,-5.43%
7,O=C(NCCN1CCN(S(=O)(=O)c2ccc([N+](=O)[O-])cc2)CC1)C(=O)Nc1ccccc1,13.5%
8,Cc1ccc(OCC(=O)N(Cc2nnc(-c3ccccc3Cl)o2)C2CC2)cc1C,-44.1%
9,O=C(NCc1ccc(Cl)cc1Cl)Nc1ccccc1,2.75%
10,NCC(O)COCCC12CC3CC(CC(C3)C1)C2 (stereo not drawn),-1.48%
11,COc1ccc(-c2nc(SC(CC(=O)NCc3ccccc3)c3ccc(OC)c(OC)c3)n[nH]2)cc1 (stereo not drawn),-0.421%
12,COc1ccc(NC(=O)C(Sc2nnc3ccccn23)c2ccccc2)cc1Cl (stereo not drawn),-1.62%
13,CCOC(=O)C1CCN(C(=O)c2cc(S(=O)(=O)N3CCCCCC3)ccc2OC)CC1,-50.8%
14,Cc1ccc(CN2CCN(CC(=O)N3CCc4ccccc4C3)C2=O)cc1,-50.8%
15,CCOC(=O)C1(CCc2ccccc2)CCN(Cc2ccc(OC)cc2)CC1,-77.5%
16,C=CCN=C1N[C@@H](c2ccccc2)C(C(=O)OC)=C(C)N1CCOC,-13%
17,COC(=O)C1=C(C)N(Cc2ccccc2)C(=NCc2cc(OC)c(OC)c(OC)c2)N[C@H]1c1ccccc1,-27.8%
18,COc1ccccc1NC(=O)N1CCC(C(=O)c2ccc(F)cc2)CC1,0.487%
19,CCCC(=O)c1ccc(N2CCCCC2)c(F)c1,10.5%
20,O=C(Cc1c(F)cccc1Cl)NCCCn1ccnc1,-24.6%

row,SMILES,"hERG current change (%, negative = inhibition) at 10uM"
1,COC(=O)C1=C(C(=O)OC)[C@@H]2N(C)c3ccc(OC)cc3[C@@]23C[C@@H](C(=O)OC)N(C(=O)c2ccc(Br)cc2)C3=N1,-17.7%
2,CC1CC(C)CN(S(=O)(=O)N2CCCC(C(=O)NCCCN3CCOCC3)C2)C1 (stereo not drawn),19.1%
3,CCCCc1nnc(NC(=O)CCc2ccccc2)s1,19.3%
4,COc1ccc(C(=O)NCC(=O)OCC(=O)Nc2ncc(Cl)cc2Cl)cc1[N+](=O)[O-],-37.3%
5,CCOC(=O)c1ccc(NC(=O)C(=O)NCc2ccco2)cc1,15.7%
6,CCCCC[C@H](O)/C=C/[C@@H]1[C@@H](C/C=C\CCCC(=O)O)[C@@H](O)C[C@H]1O.NC(CO)(CO)CO,9.22%
7,O=C(c1cccs1)N1CCN(c2ncccn2)CC1,0.299%
8,Clc1ccc(OCCN2CCCCC2)c(Cl)c1.O=C(O)C(=O)O,-16.2%
9,CC(C)(O)C#Cc1ccc(CN2CCCC(CO)(Cc3cccc(Cl)c3)C2)cc1 (stereo not drawn),-6.28%
10,CN1CCN(CCCC(=O)c2ccc(F)cc2)CC1.Cl,-14.5%
11,COc1ccccc1N1CCN(c2ncnc3sc(C)c(-c4ccccc4)c23)CC1,14.2%
12,Cc1ccn(CCNC(=O)C2CCC(=O)N(CCc3ccc(Cl)cc3)C2)n1 (stereo not drawn),-55.3%
13,COc1ccc(/C=C(\NC(=O)c2ccco2)C(=O)N2CCOCC2)cc1,0.365%
14,O=C(COc1ccccc1)N1CCN(C/C=C/c2ccccc2)CC1,-58.1%
15,O=C(NCCCN1CCN(c2cccc(Cl)c2)CC1)c1nc(-c2ccncc2)no1,-63.2%
16,CCOc1ccc(Nc2oc(-c3ccc(Cl)cc3)nc2C#N)cc1,9.08%
17,CCOc1ccc(C(=O)N2CCCC2)cc1OC,-14.7%
18,CCCCCc1cc(=O)oc2c(C(CCN(CC)CC)c3ccc(N(C)C)cc3)c(OC)cc(OC)c12 (stereo not drawn),-33.6%
19,CN(C)C=O.O=C(COC(=O)c1ccc(S(=O)(=O)N2CCCC2)cc1)Nc1cccnc1Cl,7.25%
20,Cc1ccc(CO/N=C/C2=C(Cl)c3ccccc3CC2)cc1,16.8%
